For one test, the target named is MACROD1. In words: pooled miR-30 sensor sort-seq; sequence = guide strand. As to conditions: shRNA.
The sequence TTCGCCTCCTTCCAGTCGGTGG returned a sensor-assay potency score (higher = more potent) of -1.48.
TTGAGCTGCTTGTCCTTTTTAT returned a sensor-assay potency score (higher = more potent) of -0.992.
As for TCATTGAGCTGCTTGTCCTTTT, the sensor-assay potency score (higher = more potent) is -0.672.

The target of the next test is MAD2L2. The description is as above. As to conditions: shRNA.
TTTTTAGTGGTATCAGCCGGGG: the sensor-assay potency score (higher = more potent) was -0.778.
The sequence TATACTGATTCAGCTCCGGGTG showed a sensor-assay potency score (higher = more potent) of -0.735.
TGTACTTCTTGCGTTTCTGGAA came in with a sensor-assay potency score (higher = more potent) of -0.3.
On the same count and under the same terms, under TGGATCTTCTCCATGTTGCGAG stands -0.717; under TCCACATGAGACAACAGCGAGT, -1.88.
As to TTGTACTTCTTGCGTTTCTGGA, the sensor-assay potency score (higher = more potent) was -0.29.
As to TGAGACAACAGCGAGTCTGAGC, the sensor-assay potency score (higher = more potent) was -0.635.
As to TTTAGTGGTATCAGCCGGGGGT, the sensor-assay potency score (higher = more potent) is -0.467.
TTTTAGTGGTATCAGCCGGGGG showed a sensor-assay potency score (higher = more potent) of -1.07.
The sequence TTCCACGTAAAGCTGCATCTTT registered a sensor-assay potency score (higher = more potent) of -0.0388.
As to TTTATCCAAAATCACCACCACC, the sensor-assay potency score (higher = more potent) was -1.44.
As to TTTCTCCACATCATTCTTCTCC, the sensor-assay potency score (higher = more potent) was -0.203.

The next test has as its target MAFG. Described as above. As to conditions: shRNA.
TTTATCGGGGACACACTCTAGC registered a sensor-assay potency score (higher = more potent) of -0.0679.
Regarding TACTATTGTGATGACGCTGGTG, the sensor-assay potency score (higher = more potent) amounted to 0.19.
Sequence ATAATGTCTGATAACTCTGTGT returned a sensor-assay potency score (higher = more potent) of -0.547.
On to TCGAGCTCCAGCTTCATGCTGG, for which the sensor-assay potency score (higher = more potent) was -0.0457.
The sequence TTATATATCACAAACATACACT displayed a sensor-assay potency score (higher = more potent) of -0.989.
As to TTCTATTATACTTTCTTCCCTT, the sensor-assay potency score (higher = more potent) is -0.191.
The sequence TAGATCTTTAATAACCTCCATC yielded a sensor-assay potency score (higher = more potent) of -0.748.
Same read-out and setting: then TATATAAAAACTAAACTCCAAC, with -1.06.
As for TTTACTATTGTGATGACGCTGG, the sensor-assay potency score (higher = more potent) worked out at 0.761.
As for TATAATTAATTTAATAACTTTG, the sensor-assay potency score (higher = more potent) was -0.864.
The same measure, in the same setting: under TTTAGCAATAAATACTGCGCAG stands -0.617.
Same read-out and setting: under TTAGCAATAAATACTGCGCAGG stands -0.418.

A further test addresses MAF. The description is as above. The following applies: shRNA.
TTTTCTCGGAAGCCGCTGCTCA returned a sensor-assay potency score (higher = more potent) of -0.816.
TCATCCAGTAGTAGTCTTCCAG: the sensor-assay potency score (higher = more potent) was -0.918.
Turning to TTTCAGGGTCCGCCTCTTCTGC, the sensor-assay potency score (higher = more potent) was -1.55.
TTGAGGTGGTCGACTTGCTGCA showed a sensor-assay potency score (higher = more potent) of -0.511.
Still for that read-out and setting: under TCGACTTGCTGCAGCAGCTGGT stands -0.659; under TTCAGCTCGCGCACAGACATGG, -0.726.
For TAGCCGGTCATCCAGTAGTAGT, the sensor-assay potency score (higher = more potent) is -1.7.
Turning to TCCCTCTCGCGCACCAGCCTGG, the sensor-assay potency score (higher = more potent) was -1.61.
As to TGCTGCACCCTCTTGAAGCGGC, the sensor-assay potency score (higher = more potent) is -0.694.
In turn, AACTTCTCGTATTTCTCCTTGT displayed a sensor-assay potency score (higher = more potent) of -0.264.

The target of another test is MAGEA2B. The test is described as above. As to conditions: shRNA.
TTGATGGTAGTCGAGAAGCTGG returned a sensor-assay potency score (higher = more potent) of -0.963.
In the case of TTAGTGTATGGTGCAGGACTTT, the sensor-assay potency score (higher = more potent) is -1.05.
On the same count and under the same terms, then AAATGTGAGGTTCTCCACCGAT, with -0.397.

These data come from the OligoGym collection.
Note: reference of the scale not given here.
